The values below come from ChEMBL document CHEMBL1157539, “Thousands of chemical starting points for antimalarial lead identification” (Nature, 2010).

The structures appear in SMILES notation. Non-standard residues stand in square brackets, D forms with d. Residues, ends and D or L forms follow the SMILES beside them. *: point of attachment. Butanoyl(4-(4-HOPh)) = O=C(CCCc1ccc(O)cc1)*

Holding throughout (format): functional
The subject of assay [1] is Plasmodium falciparum. The experiment in a line: GSK_TCMDC: Inhibition of Plasmodium falciparum 3D7 in whole red blood cells, using parasite LDH activity as an index of growth. Test compounds present at 2uM.
The subject of assay [2] is Plasmodium falciparum. As to the kind of experiment: GSK_TCMDC: Inhibition of Plasmodium falciparum Dd2 in whole red blood cells, using parasite LDH activity as an index of growth. Test compounds present at 2uM.
The test system of the next assay is HepG2. As to the kind of experiment: GSK_TCMDC: Percent inhibition of human HepG2 cell line. Test compounds present at 10uM.

For orientation: Inhibition means the relative decrease from the control value, in per cent. The low end stands for little suppression, the high end for strong suppression. For `CN(C)CCC(O)C=C(c1ccc(Cl)cc1)c1ccc(Cl)cc1` (configuration not stated), the Inhibition worked out at 93% with Plasmodium falciparum [1], 85% in the assay on Plasmodium falciparum [2] and 33% with HepG2.
For the compound `N#Cc1ccc(CN2CCC(Oc3ccc(NC(=O)c4ccsc4)cc3Cl)C2)cc1.O=C(O)C(F)(F)F` (configuration not stated), the results for the Inhibition in the assay with Plasmodium falciparum [1], in the assay with Plasmodium falciparum [2] and in the assay with HepG2 were 88%, 79% and 29%, respectively.
In the same order, the values of `c1cncc(-c2cc(N3CCc4ccccc4C3)nc(-c3ccncc3)n2)c1` are 100%, 100% and 56%.
Taken in the same sequence, the figures for `COc1cc(NC(=O)c2cc([N+](=O)[O-])ccc2NC(=O)CNC2CCCCC2C)cc(OC)c1` (configuration not stated) were 87%, 78% and 0%.
In the same order, the values of `O=C(NCC(=O)N1CCC[C@H]1C(=O)O)[C@@H](Cc1ccccc1)NC(=O)[C@@H]1CCCN1C(=O)CCCc1ccc(O)cc1` ({Butanoyl(4-(4-HOPh))}-P[dF]GP-OH) are 81%, 1% and 1%.
Regarding `COc1ccc(C2CC(=O)C3=C(C2)NC(C)=C(C(=O)OC(C)C)C3c2ccccc2F)cc1OC` (configuration not stated), the Inhibition in the assay on Plasmodium falciparum [1] is reported as 100%; with Plasmodium falciparum [2] it was 99%; in the assay on HepG2, 14%.
In the case of `O=C(NC1CC1)c1ccc(N2CCCC(COc3ccc4c(c3)CCCC4)C2)nc1` (configuration not stated), the results for the Inhibition with Plasmodium falciparum [1], with Plasmodium falciparum [2] and with HepG2 were 85%, 65% and 0%, respectively.
In the same order, the values of `CC(C)CCCC(C)(C)NC[C@@H](O)[C@H](Cc1ccccc1)NC(=O)c1cccc(OCC2CC2)c1` are 96%, 91% and 99%.
For `CCCC(C)Nc1nc(C)cc(N[C@@H](Cc2ccccc2)C(=O)Nc2ccc(OC)cc2)n1.O=C(O)C(F)(F)F` (some centres not stated), the figures for the Inhibition in the assay with Plasmodium falciparum [1], with Plasmodium falciparum [2] and with HepG2 were 100%, 72% and 24%, respectively.
For `Cc1cc(Nc2ncc(Cl)c(Nc3ccccc3C(N)=O)n2)n[nH]1`, the results for the Inhibition with Plasmodium falciparum [1], in the assay on Plasmodium falciparum [2] and with HepG2 were 98%, 96% and 70%, respectively.
In the same order, the values of `NC1=NC(c2ccccc2)(c2ccccn2)C(=O)N1CCCc1ccccc1.O=C(O)C(F)(F)F` (configuration not stated) are 85%, 64% and 0%.
As to `Cc1cccc(C(=O)Nc2ccc(N3CCCN(Cc4cccc(O)c4)CC3)cc2)c1.O=C(O)C(F)(F)F`, the Inhibition in the assay with Plasmodium falciparum [1] is given as 92%; in the assay on Plasmodium falciparum [2], 44%; in the assay with HepG2, 2%.
In the same order, the values of `CC(O)C1CCCCN1C(=O)c1cccc(-c2ccc(-c3nc4cc(C(F)(F)F)ccc4[nH]3)cc2)c1` (configuration not stated) are 100%, 100% and 33%.
In the same order, the values of `O=C(/C=C/c1ccc(Cl)c(Cl)c1)NCCCCCN1CCC(NC(=S)Nc2ccc(F)cc2F)CC1` are 100%, 18% and 20%.
Taken in the same sequence, the figures for `O=C(Nc1cccc(-c2ccc(CN3CCCC3)cc2)c1)c1cccc(Cl)c1.O=C(O)C(F)(F)F` were 100%, 61% and 32%.
Turning to `CC(C)(C)[C@@H](Nc1ccc(C#N)c2ccccc12)C(=O)NC1(Cc2ccc(O)cc2)CCCC1`, the Inhibition with Plasmodium falciparum [1] was 90%; in the assay with Plasmodium falciparum [2], 74%; in the assay on HepG2, 14%.
On to `COC(=O)c1cccc(CNCc2ccc(-c3ccc(-c4nc5cc(C(F)(F)F)ccc5[nH]4)s3)cc2)c1.O=C(O)C(F)(F)F`, for which the values for the Inhibition in the assay on Plasmodium falciparum [1], in the assay on Plasmodium falciparum [2] and in the assay on HepG2 were 100%, 96% and 34%, respectively.
Taken in the same sequence, the figures for `CCN(CC)CCCC(C)Nc1c2ccccc2nc2c1ccc1ccccc12.Cl` (configuration not stated) were 96%, 34% and 18%.
In the same order, the values of `CCCCCCN(CCCCCC)CC(O)c1cc(-c2ccc(Cl)cc2)nc2c(C)cc(C)cc12` (configuration not stated) are 98%, 98% and 27%.
On to `CCc1ccc(S(=O)(=O)Nc2cccc(CCN3CCC(N4CCCCC4)CC3)c2)cc1`, for which the results for the Inhibition with Plasmodium falciparum [1], with Plasmodium falciparum [2] and with HepG2 were 100%, 20% and 21%, respectively.
Turning to `CN(C)Cc1cccc(-c2ccc(NC(=O)c3ccc4c(=O)n(CC5CCCO5)cnc4c3)cc2)c1` (configuration not stated), the Inhibition in the assay on Plasmodium falciparum [1] came to 97%; with Plasmodium falciparum [2], 14%; in the assay on HepG2, 28%.
In the same order, the values of `CNC(=O)c1cnc(Nc2ccc(N3CCOCC3)cc2)nc1Nc1cccc(OC)c1.O=C(O)C(F)(F)F` are 96%, 41% and 2%.
On to `O=C(O)C(F)(F)F.O=c1[nH]ccc2nc(N[C@@H]3CCNC3)nc(Nc3cccc(S(=O)(=O)N4CCOCC4)c3)c12`, for which the Inhibition is 90% in the assay on Plasmodium falciparum [1], 98% in the assay on Plasmodium falciparum [2] and 0% with HepG2.
Taken in the same sequence, the figures for `COc1ccc(CNCc2cccc(-c3ccc(-c4nc5ccccc5[nH]4)cc3)c2)cc1.O=C(O)C(F)(F)F` were 100%, 60% and 22%.
With `CN(c1ccc2c(c1)nc(Nc1cc(C(C)(C)C)on1)n2C)c1ccnc(Nc2ccc(CS(C)(=O)=O)cc2)n1`, the Inhibition in the assay with Plasmodium falciparum [1] came out at 89%; in the assay with Plasmodium falciparum [2] it was 13%; with HepG2 it was 77%.
In the same order, the values of `CS(=O)(=O)c1cccc(-c2cnc(N)c3cc(-c4cccc(F)c4)ccc23)c1` are 97%, 13% and 45%.
In the case of `CN(C(=O)Nc1ccc(F)cc1)C1CCN(CCCCCNC(=O)/C=C/c2ccc(Cl)c(Cl)c2)CC1`, the values for the Inhibition in the assay with Plasmodium falciparum [1], in the assay with Plasmodium falciparum [2] and with HepG2 were 89%, 0% and 38%, respectively.
As to `Cc1ccc2oc3cc(-c4nnn[nH]4)ccc3c(=O)c2c1`, the results for the Inhibition in the assay with Plasmodium falciparum [1], with Plasmodium falciparum [2] and in the assay on HepG2 were 97%, 96% and 2%, respectively.
In the same order, the values of `CC(C)c1ccc2oc(-c3ccc(NC(=O)c4ccc([N+](=O)[O-])o4)cc3)nc2c1` are 100%, 95% and 99%.
